Sampled rows, rich in hits. Any-hit rate of the full collection: about 3.5%.
GPR151 activ: activates the human receptor GPR151. actives 1% (n = 650,000). PathHunter beta-arrestin GPR151 cells, luminescence. Q8TDV0. AID 1508602. activation, % at 11.2 µM; in the data active = activation above about 4.9%
Target sequence (Q8TDV0 whole entry, looked up): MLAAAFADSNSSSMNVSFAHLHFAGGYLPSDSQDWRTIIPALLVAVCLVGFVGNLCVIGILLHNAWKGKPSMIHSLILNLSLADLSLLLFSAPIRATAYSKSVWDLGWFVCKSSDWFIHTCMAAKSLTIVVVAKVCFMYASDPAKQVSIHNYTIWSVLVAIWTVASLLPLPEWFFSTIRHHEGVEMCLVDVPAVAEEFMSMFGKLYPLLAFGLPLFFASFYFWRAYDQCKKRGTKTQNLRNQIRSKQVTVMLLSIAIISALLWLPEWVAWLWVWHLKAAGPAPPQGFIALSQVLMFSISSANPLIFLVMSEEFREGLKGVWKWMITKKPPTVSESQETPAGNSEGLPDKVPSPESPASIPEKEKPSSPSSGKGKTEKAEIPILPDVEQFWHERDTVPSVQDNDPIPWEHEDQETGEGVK
FBW7 act: activators of human E3 ligase FBW7; AlphaScreen FBW7–phospho-cyclin E peptide binding, activator screen; normalized activity (activation), % at 26.1 µM; actives 0.13% (n = 650,000); AID 1259310; in the data active = normalized activity above about 1.9%;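 note: purified mutant Fbw7 with reduced substrate affinity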
MITF inh: human MITF inhibition, primary screen; AID 1259374; inhibition, % at 2.6 µM; AlphaScreen MITF homodimerization, bead proximity signal; actives 0.91% (n = 650,000); in the data active = inhibition above about 50%
TEAD-YAP inh: TEAD-YAP interaction inhibition; HEK-TIYL cells, TEAD-Gal4/YAP UAS-luciferase luminescence; inhibition, % at 9.12 µM; actives 1.4% (n = 640,000); AID 1259422; in the data active = inhibition above about 32%
MITF confirm: human MITF inhibition, confirmation; shares compounds with MITF inh; AlphaScreen MITF homodimerization, biotin/His-MITF beads; inhibition, % at 2.6 µM; actives 16% (n = 4,700); AID 1259372;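 active = inhibition above a cutoff derived from the DMSO control wells, cut at about 28% in these data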;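 note: inhibitors lower the bead chemiluminescence by keeping MITF from dimerizing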
AlphaScreen DR: optically interferes with AlphaScreen signal in dose response; shares compounds with MITF inh; AlphaScreen optical interference counterscreen, cell-free; IC50, µM; AID 1259373; actives 6% (n = 480); call rule not given here
AlphaScreen intf2: counter-screen: compounds optically interfering with AlphaScreen; AID 1259376; LysRS AlphaScreen counterscreen, signal interference, triplicate; actives 7.6% (n = 4,700); inhibition, % at 2.6 µM; shares compounds with MITF inh;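 active = inhibition above a cutoff derived from the DMSO control wells, cut at about 30% in these data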
Large screens that a line does not name were inactive (follow-up assays come after a bar, where shown); ! = not confirmed by another sample.

COc1ccc(CN2CCN(CC3CC=CCC3)CC2)cc1OC (centres undefined)	MITF inh 61 | MITF confirm inactive | AlphaScreen intf2 inactive
CC(C(=O)Nc1ccccc1-c1ccccc1)N1CCN(C)CC1 (centres undefined)	MITF inh 68 | MITF confirm inactive | AlphaScreen intf2 inactive
O=[N+]([O-])c1ccc(N2CCN(S(=O)(=O)c3ccccc3)CC2)cc1NC1CC1	MITF inh 71 | MITF confirm inactive | AlphaScreen intf2 inactive
Cc1ccn2cc(-c3cccc(Cl)c3)nc2c1	none
COc1ccc(Br)cc1CN(CCc1ccc2c(c1)OCO2)Cc1cccnc1	MITF inh 52 | MITF confirm inactive | AlphaScreen intf2 inactive
O=C(O)C1=CC(=C(c2ccc(O)c(C(=O)O)c2)c2ccc(O)c(C(=O)O)c2)C=CC1=O	MITF inh 64 | MITF confirm 83 | AlphaScreen intf2 50
Cc1ccc(C(C)(C)C)c(OCCNCCN)c1	MITF inh 80 | MITF confirm inactive | AlphaScreen intf2 inactive
O=c1[nH]cc(N=Cc2ccc([N+](=O)[O-])o2)c(=O)[nH]1	MITF inh 85 | MITF confirm 64 | AlphaScreen DR inactive | AlphaScreen intf2 inactive
Cc1cc(C)nc(SCC(=O)Nc2cc(F)ccc2F)n1	none
O=C(Nc1ccc(Cl)cn1)c1ccc(C2CCCCC2)cc1	TEAD-YAP inh 40.2
COc1cc(C2C(C(=O)OC(C)C)=C(C)NC3=C2C(=O)CC(c2ccccc2)C3)ccc1OCc1ccccc1 (centres undefined)	MITF inh 64.2 | MITF confirm inactive | AlphaScreen intf2 inactive
O=C(CNCCN1CCCCC1)Nc1ccc(N2CCCCC2)cc1	MITF inh 94 | MITF confirm inactive | AlphaScreen intf2 inactive
CCOc1cc(CN2CCN(CC3CC=CCC3)CC2)ccc1OC (centres undefined)	MITF inh 70 | MITF confirm inactive | AlphaScreen intf2 inactive
COc1cc(OC)c(OC)cc1CN1CCN(Cc2cc(OC)c(O)c(OC)c2)CC1	MITF inh 60.1 | MITF confirm inactive | AlphaScreen intf2 inactive
COc1ccc(CNC(=O)CCCn2c(SCC(=O)Nc3ccccc3OC)nc3cc4c(cc3c2=O)OCO4)cc1	none
CCOC(=O)c1sc(=S)n(-c2ccc(N(C)C)cc2)c1N	none
O=C(c1cccc(Cl)c1)N1CCN(Cc2ccccc2Cl)CC1	MITF inh 58 | MITF confirm inactive | AlphaScreen intf2 inactive
CS(=O)(=O)N1CCN=C1SCc1ccccc1F	MITF inh 52 | MITF confirm inactive | AlphaScreen intf2 inactive
CC1CCCCN1Cc1ccccc1C#N (centres undefined)	MITF inh 71 | MITF confirm inactive | AlphaScreen intf2 inactive
COc1ccc(CN2CCN(C(=O)c3ccccc3)CC2)c(OC)c1	MITF inh 60 | MITF confirm inactive | AlphaScreen intf2 inactive
Cc1cc(=O)nc2c3ccccc3n(CC(=O)N3CCCCC3)n12	none
CCc1ccc(CN2CCN(Cc3ccc(OC)cc3OC)CC2)cc1	MITF inh 66 | MITF confirm inactive | AlphaScreen intf2 inactive
Cc1cc(=O)n2nc(N3CCCC(C(=O)N4CCN(c5ccccc5)CC4)C3)sc2n1 (centres undefined)	none
CCOC(=O)c1c2nc3ccccc3nc2n2c1[nH]c(=O)c1ccccc12	none
CCc1ccc(N2C(=O)C(Cl)=C(NC3CCCCC3)C2=O)cc1	MITF inh 64.3 | MITF confirm inactive | AlphaScreen intf2 inactive
CCc1cccc(CC)c1-n1c(SCC(=O)NC)nnc1-c1cccnc1	none
CCOC(=O)C1CCN(C(=O)COCC(=O)N2CCC(C(=O)OCC)CC2)CC1	none
Cc1ccn2c(NC(=O)c3ccc([N+](=O)[O-])cc3)c(-c3ccccc3)nc2c1	none
O=C(Nc1ccc2c(c1)C(=O)N(c1cccc([N+](=O)[O-])c1)C2=O)c1ccc(Br)cc1	none
COc1cccc(C(=O)N2CCN(C(=O)c3cccc(Cl)c3)CC2)c1	none
Cc1cc(N)n(-c2ccc(Oc3ccccc3)cc2S(=O)(=O)O)n1	MITF inh 52 | MITF confirm inactive | AlphaScreen intf2 inactive
CCOc1ccc(C2=C/C(=C\c3cccs3)C(=O)O2)cc1	none
CCN(c1ccccc1)S(=O)(=O)c1ccc2c(c1)oc(=O)n2C	none
Nc1ncc(Br)cc1S(=O)(=O)NC1CCCCC1	none
COc1cc(OC)c(OC)cc1CN1CCN(C2CCC(C)CC2)CC1 (centres undefined)	MITF inh 72 | MITF confirm inactive | AlphaScreen intf2 inactive
CC1CC(C)CN(C2CCN(Cc3ccccc3[N+](=O)[O-])CC2)C1 (centres undefined)	MITF inh 57.6 | MITF confirm inactive | AlphaScreen intf2 inactive
O=C(c1cccc(F)c1)N1CCN(Cc2ccccc2C(F)(F)F)CC1	MITF inh 53.1 | MITF confirm inactive | AlphaScreen intf2 inactive
CC(NCCN1CCOCC1)C(=O)Nc1ccccc1 (centres undefined)	MITF inh 98 | MITF confirm inactive | AlphaScreen intf2 inactive
COc1cc(Nc2nc(NCCO)c3ncn(-c4ccccc4)c3n2)cc(OC)c1OC	none
C=C1c2ccc(C)cc2NC(=O)N1CC	none
CCn1nnc(NC(=O)c2ccccc2)n1	MITF inh 57.9 | MITF confirm inactive | AlphaScreen intf2 inactive
COc1ccc(S(=O)(=O)N/N=C(/C)c2ccc(Cl)cc2)cc1	none
COc1cc(CN2CCN(Cc3ccccn3)CC2)cc(OC)c1OC	MITF inh 79 | MITF confirm inactive | AlphaScreen intf2 inactive
COc1cccc(C(=O)N2CCC3(CC2)CC3C(=O)NCCCc2ccccc2)c1OC (centres undefined)	MITF inh 73 | MITF confirm inactive | AlphaScreen intf2 inactive
COc1cc(/C=C2\N=C(c3ccc(F)cc3)OC2=O)ccc1OCc1ccccc1Cl	MITF inh 73.2 | MITF confirm inactive | AlphaScreen intf2 inactive
CCN(CCN(C)C)Cc1cccc(Cl)c1Cl	MITF inh 75.0 | MITF confirm inactive | AlphaScreen intf2 inactive
CCOC(=O)C1CCN(C(=O)Nc2ccc(NC(=O)C3CCN(C(=O)OCC)CC3)cc2)CC1	FBW7 act 6.1
COc1cccc(CNCC(=O)NCc2ccc3c(c2)OCO3)c1	MITF inh 60 | MITF confirm inactive | AlphaScreen intf2 inactive
O=C(c1ccc(Cn2ccnc2)cc1)N1CCN(Cc2nc3ccccc3[nH]2)CC1	MITF inh 87 | MITF confirm inactive | AlphaScreen intf2 inactive
COc1ccc2oc(=O)c(C(=O)NCCN3CCOCC3)cc2c1	none
CCCNc1ccnc2c(-c3cccc(C(C)=O)c3)cnn12	none
CN(C)c1cccc(Nc2ccnc3c(-c4cccc(CO)c4)cnn23)c1	TEAD-YAP inh 63
Cc1cccc(NC(=S)N2CCOCC2)c1C	none
COc1ccc(C(=O)N2CCN(Cc3cccc(Cl)c3)CC2)cc1OC	MITF inh 51 | MITF confirm inactive | AlphaScreen intf2 inactive

Screening data (PubChem BioAssay)
